Reference: the supplement of paper PMC10849652
Targets with a hit are over-represented here; the source holds about 7,900 in all. About 0.6% of all pairs of compound and target were hits.

How the values were obtained:
Experiment in all cases: log2 fold change, soluble protein after heating vs DMSO (PISA); higher = thermal stabilisation; K562 cells, 10 uM, 30 min; active = over 0.2 and 3.5 SD of the protein, either way, in both replicates (recomputed)
[1] = compound: CS(=O)(=O)c1ccc(-c2cnc(N)c(C(=O)Nc3ccccc3)n2)cc1
How it was run: (§1)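 Quantification of soluble protein used TMTpro 16plex LC-MS/MS, with channel sums equalised. Samples were the supernatant after 21,000xg for 90 min of pooled aliquots from K562 cells (2×10^6 cells/mL) treated with 10 μM compound for 30 min, heated for 3 min over 48°C-58°C, and extracted in PBS with 0.5% NP-40 at 4°C. Values, from duplicates, describe thermal stability against control samples on a log2 fold-change scale.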

[2] = compound: C[C@@H](Oc1cc(-c2cnn(C3CCNCC3)c2)cnc1N)c1c(Cl)ccc(F)c1Cl [crizotinib]
How it was run: as §1

[3] = compound: C[C@@H]1COCCN1C2=NC(=NC(=C2)C3(CC3)S(=O)(=O)C)C4=C5C=CNC5=CC=C4
How it was run: as §1

[4] = compound: C[C@H](C1=CC=C(C=C1)C(=O)NC2=C3C=CNC3=NC=C2)N
How it was run: as §1

[5] = compound: C[C@H](Nc1ncnc2nc[nH]c12)c1cc2cccc(Cl)c2c(=O)n1-c1ccccc1 [duvelisib]
How it was run: as §1

[6] = compound: Cc1cc(Nc2cc(CN3CCOCC3)c3nc(C)c(Cc4ccc(Cl)cc4F)n3n2)n[nH]1 [gandotinib]
How it was run: as §1

[7] = compound: Cc1cc(Nc2cc(N3CCN(C)CC3)nc(Sc3ccc(NC(=O)C4CC4)cc3)n2)n[nH]1 [tozasertib]
How it was run: as §1

[8] = compound: Cc1cc(SCc2sc(-c3ccc(C(F)(F)F)cc3)nc2C)ccc1OCC(=O)O
How it was run: as §1

[9] = compound: Cc1ccc(-n2nc(C(C)(C)C)cc2NC(=O)Nc2ccc(OCCN3CCOCC3)c3ccccc23)cc1 [doramapimod]
How it was run: as §1

[10] = compound: Cc1ccc(C(=O)N(CCCN)[C@@H](c2nc3cc(Cl)ccc3c(=O)n2Cc2ccccc2)C(C)C)cc1 [ispinesib]
How it was run: as §1

[11] = compound: Cc1ccc(NC(=O)c2ccc(CN3CC[C@H](N(C)C)C3)c(C(F)(F)F)c2)cc1Nc1nccc(-c2cncnc2)n1 [bafetinib]
How it was run: as §1

[12] = compound: Cc1cccc(CC(=O)N2CCc3c2ccc(-c2cn(C)c4ncnc(N)c24)c3F)n1
How it was run: as §1

[13] = compound: Cc1cn(-c2cc(NC(=O)c3ccc(C)c(Nc4nccc(-c5cccnc5)n4)c3)cc(C(F)(F)F)c2)cn1 [nilotinib]
How it was run: as §1

[14] = compound: Cc1nc(Nc2n[nH]c3c2CN(C(=O)N[C@H](CN(C)C)c2ccccc2)C3(C)C)c2sccc2n1
How it was run: as §1

[15] = compound: Cc1nc(Nc2ncc(C(=O)Nc3c(C)cccc3Cl)s2)cc(N2CCN(CCO)CC2)n1 [dasatinib]
How it was run: as §1

[16] = compound: Cc1ncc(-c2ccnc(Nc3ccc(S(C)(=O)=O)cc3)n2)n1C(C)C
How it was run: as §1

[17] = compound: Cn1cc(-c2ccc3c(c2)CCN3C(=O)Cc2cccc(C(F)(F)F)c2)c2c(N)ncnc21
How it was run: as §1

[18] = compound: Cn1cc(-c2ccc3nnc(C(F)(F)c4ccc5ncccc5c4)n3n2)cn1
How it was run: as §1

[19] = compound: Cn1cncc1[C@@](N)(c1ccc(Cl)cc1)c1ccc2c(c1)c(-c1cccc(Cl)c1)cc(=O)n2C [tipifarnib]
How it was run: as §1

[20] = compound: FC(F)(F)c1ccc(/C=C/c2nc(COc3ccc(CCCCn4ccnn4)cc3)co2)cc1 [mubritinib]
How it was run: as §1

Measured: log2 fold change

KCTD10 (UniProt Q9H3F6)
inactive: [1] -0.035 | [2] 0.097 | [3] -0.027 | [4] -0.13 | [5] 0.05 | [6] 0.042 | [7] 0.035 | [8] -0.01 | [9] -0.042 | [10] 0.108 | [11] -0.059 | [12] -0.036 | [13] 0.002 | [14] -0.088 | [15] 0.056 | [16] 0.074 | [17] 0.012 | [18] 0.153 | [19] 0.058 | [20] -0.009

JMJD6 isoform 3 (UniProt Q6NYC1)
inactive: [1] -0.037 | [2] 0.046 | [3] 0.046 | [4] -0.034 | [5] 0.002 | [6] -0.147 | [7] 0.024 | [8] 0.029 | [9] 0.005 | [10] 0.039 | [11] -0.067 | [12] 0.06 | [13] -0.011 | [14] -0.254 | [15] -0.009 | [16] -0.098 | [17] -0.008 | [18] -0.047 | [19] 0.036 | [20] -0.065

ILF2 (UniProt Q12905)
inactive: [1] -0.168 | [2] -0.164 | [3] -0.153 | [4] 0.206 | [5] -0.126 | [6] 0.07 | [7] -0.024 | [8] 0.022 | [9] 0.063 | [10] 0.038 | [11] 0.093 | [12] -0.012 | [13] -0.011 | [14] 0.251 | [15] 0.121 | [16] 0.3 | [17] -0.151 | [18] -0.084 | [19] 0.006 | [20] -0.071

LIMA1 isoform 4 (UniProt Q9UHB6)
Chain of UniProt Q9UHB6 (Q9UHB6 whole entry, looked up): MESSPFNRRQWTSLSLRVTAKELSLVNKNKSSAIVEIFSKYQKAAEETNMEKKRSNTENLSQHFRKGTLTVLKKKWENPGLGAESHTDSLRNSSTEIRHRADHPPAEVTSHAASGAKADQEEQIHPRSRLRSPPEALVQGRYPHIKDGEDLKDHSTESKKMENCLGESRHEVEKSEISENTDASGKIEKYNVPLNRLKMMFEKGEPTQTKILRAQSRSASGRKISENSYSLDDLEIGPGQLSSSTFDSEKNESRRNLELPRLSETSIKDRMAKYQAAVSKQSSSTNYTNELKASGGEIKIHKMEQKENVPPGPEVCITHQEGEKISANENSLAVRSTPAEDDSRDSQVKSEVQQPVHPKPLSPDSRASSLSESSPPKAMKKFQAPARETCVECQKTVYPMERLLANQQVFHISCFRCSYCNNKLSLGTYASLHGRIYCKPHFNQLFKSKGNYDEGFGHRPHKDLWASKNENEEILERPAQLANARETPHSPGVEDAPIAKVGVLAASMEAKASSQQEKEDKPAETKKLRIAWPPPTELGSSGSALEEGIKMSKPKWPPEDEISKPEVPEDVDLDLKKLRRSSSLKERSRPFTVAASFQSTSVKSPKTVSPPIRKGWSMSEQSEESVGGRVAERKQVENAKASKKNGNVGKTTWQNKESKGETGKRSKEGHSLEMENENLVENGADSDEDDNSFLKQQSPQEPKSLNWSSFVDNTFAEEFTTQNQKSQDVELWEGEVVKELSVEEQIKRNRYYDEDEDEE
inactive: [1] -0.076 | [2] 0.001 | [3] -0.04 | [4] -0.057 | [5] 0.003 | [6] 0.019 | [7] 0.027 | [8] -0.036 | [9] -0.023 | [10] 0.185 | [11] -0.115 | [12] 0.019 | [13] -0.136 | [14] -0.112 | [15] 0.179 | [16] 0.052 | [17] -0.154 | [18] -0.071 | [19] 0.088 | [20] 0.019

KDM3B (UniProt Q7LBC6)
inactive: [1] 0.045 | [2] 0.001 | [3] 0.086 | [4] -0.044 | [5] 0.015 | [6] -0.045 | [7] 0.06 | [8] 0.012 | [9] -0.077 | [10] 0.015 | [11] -0.005 | [12] 0.038 | [13] -0.009 | [14] -0.098 | [15] -0.136 | [16] 0.042 | [17] -0.032 | [18] 0.006 | [19] 0.018 | [20] 0.002

KPNB1 (UniProt Q14974)
Chain of UniProt Q14974 (Q14974 whole entry, looked up): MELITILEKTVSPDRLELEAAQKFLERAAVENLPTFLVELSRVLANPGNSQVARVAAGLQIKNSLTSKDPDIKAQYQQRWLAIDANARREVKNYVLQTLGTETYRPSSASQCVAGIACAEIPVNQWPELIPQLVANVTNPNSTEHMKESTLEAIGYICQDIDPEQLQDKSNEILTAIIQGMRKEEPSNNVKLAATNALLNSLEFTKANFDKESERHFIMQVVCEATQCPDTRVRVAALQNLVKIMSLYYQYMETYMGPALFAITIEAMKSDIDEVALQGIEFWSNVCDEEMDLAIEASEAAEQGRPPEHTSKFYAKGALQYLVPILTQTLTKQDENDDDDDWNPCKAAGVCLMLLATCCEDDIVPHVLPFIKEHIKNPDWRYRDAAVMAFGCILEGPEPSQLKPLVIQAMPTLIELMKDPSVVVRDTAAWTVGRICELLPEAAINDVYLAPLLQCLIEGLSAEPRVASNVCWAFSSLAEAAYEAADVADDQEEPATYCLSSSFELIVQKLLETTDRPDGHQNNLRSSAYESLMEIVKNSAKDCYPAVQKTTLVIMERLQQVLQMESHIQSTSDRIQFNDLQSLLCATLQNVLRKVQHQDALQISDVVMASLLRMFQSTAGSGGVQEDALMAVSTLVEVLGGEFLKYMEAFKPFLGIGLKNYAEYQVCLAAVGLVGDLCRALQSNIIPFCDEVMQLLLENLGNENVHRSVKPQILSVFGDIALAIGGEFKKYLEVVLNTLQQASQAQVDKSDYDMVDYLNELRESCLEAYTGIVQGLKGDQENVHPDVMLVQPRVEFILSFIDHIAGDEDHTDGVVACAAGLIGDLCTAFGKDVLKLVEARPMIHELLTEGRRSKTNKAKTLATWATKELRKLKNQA
inactive: [1] -0.027 | [2] -0.201 | [3] -0.038 | [4] 0.047 | [5] -0.045 | [6] -0.09 | [7] 0.094 | [8] 0.083 | [9] 0.026 | [10] -0.225 | [11] 0.029 | [12] 0.029 | [13] -0.129 | [14] -0.09 | [15] -0.072 | [16] -0.018 | [17] -0.09 | [18] -0.045 | [19] -0.12 | [20] 0.019

LENG8 (UniProt Q96PV6)
inactive: [1] 0.022 | [2] -0.342 | [3] 0.112 | [4] 0.107 | [5] -0.005 | [6] -0.094 | [7] -0.016 | [8] 0.055 | [9] 0.039 | [10] 0.241 | [11] -0.088 | [12] 0.112 | [13] 0.006 | [14] -0.036 | [15] -0.388 | [16] -0.146 | [17] -0.039 | [18] -0.031 | [20] 0.032

KIF3B (UniProt O15066)
Chain of UniProt O15066 (O15066 whole entry, looked up): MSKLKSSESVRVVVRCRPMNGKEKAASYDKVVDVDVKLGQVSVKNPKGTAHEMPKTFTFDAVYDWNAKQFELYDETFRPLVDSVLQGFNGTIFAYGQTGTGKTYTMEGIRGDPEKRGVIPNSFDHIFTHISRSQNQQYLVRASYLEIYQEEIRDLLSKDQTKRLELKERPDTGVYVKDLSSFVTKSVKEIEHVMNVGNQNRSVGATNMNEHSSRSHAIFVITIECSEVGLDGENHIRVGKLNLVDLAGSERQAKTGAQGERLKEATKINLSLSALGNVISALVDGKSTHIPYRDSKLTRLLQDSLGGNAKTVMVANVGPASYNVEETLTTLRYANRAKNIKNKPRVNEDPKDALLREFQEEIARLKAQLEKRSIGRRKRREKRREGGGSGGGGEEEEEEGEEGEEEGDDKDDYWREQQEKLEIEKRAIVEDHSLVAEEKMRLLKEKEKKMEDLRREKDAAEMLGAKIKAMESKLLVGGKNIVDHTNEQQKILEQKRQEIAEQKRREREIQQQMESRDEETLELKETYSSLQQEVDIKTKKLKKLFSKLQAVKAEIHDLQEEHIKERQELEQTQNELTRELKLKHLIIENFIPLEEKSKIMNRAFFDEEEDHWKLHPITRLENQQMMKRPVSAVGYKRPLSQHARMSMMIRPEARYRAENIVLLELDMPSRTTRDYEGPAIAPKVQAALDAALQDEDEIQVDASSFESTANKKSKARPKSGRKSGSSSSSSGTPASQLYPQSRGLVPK
inactive: [1] -0.004 | [2] -0.018 | [3] 0.054 | [4] 0.03 | [5] 0.05 | [6] -0.199 | [7] -0.051 | [8] -0.023 | [9] 0.076 | [10] 0.04 | [11] 0.007 | [12] 0.122 | [15] -0.06 | [17] 0.002 | [18] -0.048 | [19] -0.07 | [20] 0.115

IPO13 (UniProt O94829)
Chain of UniProt O94829 (O94829 whole entry, looked up): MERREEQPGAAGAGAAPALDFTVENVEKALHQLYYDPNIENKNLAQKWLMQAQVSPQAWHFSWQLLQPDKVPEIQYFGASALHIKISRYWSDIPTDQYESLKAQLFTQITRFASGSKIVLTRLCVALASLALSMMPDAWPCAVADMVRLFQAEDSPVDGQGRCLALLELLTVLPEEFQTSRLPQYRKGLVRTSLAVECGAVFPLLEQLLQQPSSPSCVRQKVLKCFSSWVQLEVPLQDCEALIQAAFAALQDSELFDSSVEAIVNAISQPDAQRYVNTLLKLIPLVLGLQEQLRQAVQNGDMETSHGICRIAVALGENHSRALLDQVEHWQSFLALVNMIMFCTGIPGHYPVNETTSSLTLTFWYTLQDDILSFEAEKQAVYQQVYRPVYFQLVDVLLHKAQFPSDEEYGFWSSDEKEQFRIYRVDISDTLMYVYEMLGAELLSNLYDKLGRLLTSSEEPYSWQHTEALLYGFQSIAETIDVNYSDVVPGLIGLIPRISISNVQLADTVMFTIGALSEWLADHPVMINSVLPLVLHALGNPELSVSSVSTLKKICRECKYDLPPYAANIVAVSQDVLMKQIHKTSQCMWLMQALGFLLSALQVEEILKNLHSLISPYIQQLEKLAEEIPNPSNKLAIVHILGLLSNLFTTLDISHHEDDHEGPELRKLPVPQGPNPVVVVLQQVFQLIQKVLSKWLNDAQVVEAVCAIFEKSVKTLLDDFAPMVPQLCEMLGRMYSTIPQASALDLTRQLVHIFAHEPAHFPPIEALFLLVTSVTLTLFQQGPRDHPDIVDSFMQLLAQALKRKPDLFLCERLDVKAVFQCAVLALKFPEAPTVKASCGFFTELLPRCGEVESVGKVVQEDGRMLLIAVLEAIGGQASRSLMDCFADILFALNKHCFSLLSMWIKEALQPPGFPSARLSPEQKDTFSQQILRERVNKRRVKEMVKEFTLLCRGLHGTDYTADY
inactive: [1] -0.042 | [2] -0.134 | [3] 0.016 | [4] -0.028 | [5] 0.04 | [6] -0.234 | [7] 0.001 | [8] 0.01 | [9] 0.023 | [10] -0.13 | [11] -0.11 | [12] -0.006 | [13] -0.001 | [14] -0.094 | [15] -0.021 | [16] 0.071 | [17] -0.022 | [18] -0.025 | [19] -0.106 | [20] 0.06

MFN2 (UniProt O95140)
Chain of UniProt O95140 (O95140 whole entry, looked up): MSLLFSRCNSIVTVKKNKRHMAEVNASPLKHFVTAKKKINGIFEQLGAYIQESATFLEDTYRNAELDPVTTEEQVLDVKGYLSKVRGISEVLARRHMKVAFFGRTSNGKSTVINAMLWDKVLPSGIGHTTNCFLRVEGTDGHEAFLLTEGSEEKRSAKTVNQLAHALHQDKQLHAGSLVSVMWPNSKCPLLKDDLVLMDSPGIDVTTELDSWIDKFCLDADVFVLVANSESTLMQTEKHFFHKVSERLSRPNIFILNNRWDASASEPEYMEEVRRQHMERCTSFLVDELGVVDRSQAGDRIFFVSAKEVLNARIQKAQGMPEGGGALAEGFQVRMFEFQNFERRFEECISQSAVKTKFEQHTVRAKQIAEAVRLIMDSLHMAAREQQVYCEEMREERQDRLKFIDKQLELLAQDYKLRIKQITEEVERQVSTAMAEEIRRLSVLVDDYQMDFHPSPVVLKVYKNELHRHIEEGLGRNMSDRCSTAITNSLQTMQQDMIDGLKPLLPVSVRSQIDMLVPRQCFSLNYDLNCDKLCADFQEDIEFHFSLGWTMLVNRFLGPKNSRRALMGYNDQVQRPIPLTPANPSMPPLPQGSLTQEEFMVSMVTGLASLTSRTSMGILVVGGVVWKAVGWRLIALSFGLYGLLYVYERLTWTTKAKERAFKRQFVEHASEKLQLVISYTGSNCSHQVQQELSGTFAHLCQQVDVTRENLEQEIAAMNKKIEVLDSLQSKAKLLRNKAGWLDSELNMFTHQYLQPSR
inactive: [1] 0.028 | [2] -0.109 | [3] 0 | [4] 0.022 | [5] -0.048 | [6] 0.028 | [7] -0.013 | [8] 0.041 | [9] 0.039 | [10] -0.208 | [11] -0.106 | [12] 0.068 | [13] -0.002 | [14] -0.022 | [15] -0.024 | [16] -0.01 | [17] -0.004 | [18] 0.018 | [19] -0.004 | [20] 0.019

KIF3A (UniProt Q9Y496)
Chain of UniProt Q9Y496 (Q9Y496 whole entry, looked up): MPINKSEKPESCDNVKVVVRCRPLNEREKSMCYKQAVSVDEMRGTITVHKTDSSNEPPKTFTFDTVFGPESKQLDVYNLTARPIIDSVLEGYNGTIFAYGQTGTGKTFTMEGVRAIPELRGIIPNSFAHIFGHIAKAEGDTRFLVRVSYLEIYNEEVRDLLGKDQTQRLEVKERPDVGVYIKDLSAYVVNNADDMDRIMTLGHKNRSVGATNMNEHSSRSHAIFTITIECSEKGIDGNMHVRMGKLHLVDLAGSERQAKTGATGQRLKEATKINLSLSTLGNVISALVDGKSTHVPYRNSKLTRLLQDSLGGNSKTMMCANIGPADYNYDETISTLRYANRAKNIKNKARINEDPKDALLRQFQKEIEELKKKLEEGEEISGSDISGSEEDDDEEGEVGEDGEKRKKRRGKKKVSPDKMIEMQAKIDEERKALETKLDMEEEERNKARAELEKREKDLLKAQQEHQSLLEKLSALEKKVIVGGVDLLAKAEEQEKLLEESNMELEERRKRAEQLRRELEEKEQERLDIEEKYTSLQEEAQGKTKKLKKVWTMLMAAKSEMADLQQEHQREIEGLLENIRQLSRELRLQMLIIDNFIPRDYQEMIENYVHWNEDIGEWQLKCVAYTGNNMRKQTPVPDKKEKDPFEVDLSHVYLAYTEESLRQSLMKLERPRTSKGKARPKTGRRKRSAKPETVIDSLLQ
inactive: [1] 0.049 | [2] -0.239 | [3] -0.01 | [4] 0.143 | [5] 0.048 | [6] -0.024 | [7] 0.009 | [8] -0.029 | [9] 0.003 | [10] 0.044 | [11] 0.022 | [12] -0.047 | [13] -0.128 | [14] 0.054 | [15] -0.068 | [16] 0.093 | [17] 0.025 | [18] -0.043 | [19] -0.031 | [20] 0.018

MARCKSL1 (UniProt P49006)
Chain of UniProt P49006 (P49006 whole entry, looked up): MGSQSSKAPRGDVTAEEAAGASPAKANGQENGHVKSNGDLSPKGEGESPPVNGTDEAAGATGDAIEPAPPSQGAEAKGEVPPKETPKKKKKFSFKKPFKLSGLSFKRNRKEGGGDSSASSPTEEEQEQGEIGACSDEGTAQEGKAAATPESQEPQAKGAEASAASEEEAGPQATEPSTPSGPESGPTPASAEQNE
inactive: [1] 0.032 | [2] 0.09 | [3] -0.006 | [4] -0.094 | [5] 0.025 | [6] -0.006 | [7] -0.033 | [8] -0.074 | [9] -0.047 | [10] 0.071 | [11] 0.04 | [12] -0.087 | [13] 0.003 | [14] 0.014 | [15] 0.062 | [16] 0.009 | [17] -0.008 | [18] -0.004 | [19] 0.034 | [20] 0.005
